The text below walks through data of PubChem BioAssay AID624256 (NMMLSC, 2012).

About 3,700 (1%) of roughly 360,000 compounds were called active. About 2% were inconclusive and are not listed.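 The calls were made as follows: active = normalized GFP-positive differentiation at or above the plate's own cutoff, the solvent-only control mean plus 3 SD; inconclusive = no clear call, values can overlap the other calls; inactive = the rest.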 The full list was thinned out, with actives kept by preference.

The assay can be described thus: HoxA9-arrested leukemia cell differentiation promoters – flow cytometry, MLPCN library, primary screen (AID 624256).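 As to GFP+ MAC1+ double positive: cells exposed to compound for four days before flow analysis.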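 As to normalized GFP-positive differentiation: cells exposed to compound for four days before flow analysis; 0% = DMSO wells and 100% = fulvestrant positive control at 5 µM.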 The note with it: ER-HoxA9 myeloid progenitors, lysozyme-GFP differentiation, at 10 µM; GFP+ MAC1+ double positive: measured here: differentiation confirmed by MAC1 staining, stronger effect = higher value; normalized GFP-positive differentiation: stronger effect = higher value.
In the case of `Clc1cccc(Cc2c(-c3cccc(Cl)c3)nc3ccc(Cl)cn23)c1`, the GFP+ MAC1+ double positive came to 0.4% and the outcome was inactive.

Regarding `CCOC(=O)CSc1nnc(CNC(=O)c2cccs2)n1-c1ccccc1`, the GFP+ MAC1+ double positive worked out at 1.4% and the compound was classed as inactive.

With `CCOc1ccc(CCN2C(=S)N([C@@H](CC(C)C)CN3CCC[C@@H]3CN3C(=S)NC[C@@H]3Cc3ccc(O)cc3)C[C@@H]2Cc2ccc(O)cc2)cc1`, the GFP+ MAC1+ double positive worked out at 0.7% and the call was inactive.

Take `O=C(/C=C/c1ccc(OCc2c(F)cccc2Cl)cc1)N1CCOCC1`: the GFP+ MAC1+ double positive was 32% and the normalized GFP-positive differentiation was 144% (active).

As to `CC(NC(=O)COC(=O)CCC(=O)c1ccc(Cl)cc1)c1ccccc1` (stereo not given), the GFP+ MAC1+ double positive is 0.8% and the outcome was inactive.

In the case of `Nc1ccc(S(=O)(=O)NC(=O)c2ccccc2)cc1`, the GFP+ MAC1+ double positive is 0.9% and the result was inactive.

For `Cc1cccc(C)c1NC(=O)C(c1cccc(F)c1)N1CCN(C)CC1` (stereo not given), the GFP+ MAC1+ double positive turned out to be 2.3% and the result was inactive.

On to `COc1ccc(CN2CCC(C)(Oc3cccc(F)c3)C2)c2ccccc12` (stereo not given), for which the GFP+ MAC1+ double positive is 0.4% and the outcome was inactive.

For `CCSc1nc(-c2ccc(OC)cc2)cc(-c2ccc(OC)cc2)c1C#N`, the GFP+ MAC1+ double positive came to 7.7% and the compound was called inactive.

Take `Cc1ccccc1Nc1c([N+](=O)[O-])ccc2nonc12`: the GFP+ MAC1+ double positive came out at 0.6% and the compound was called inactive.

`CC(C)c1cccc(C(C)C)c1Nc1cn[nH]c1`: the GFP+ MAC1+ double positive turned out to be 0.2% and the compound was classed as inactive.

For the compound `Cc1cc(NC(=O)CCN2CCN(Cc3ccccc3)CC2)ccc1Br`, the GFP+ MAC1+ double positive was 0.5% and the result was inactive.

For `O=C(Nc1ccccc1N1CCOCC1)c1ccncc1`, the GFP+ MAC1+ double positive came out at 1.1% and the outcome was inactive.

`COC(=O)C[C@@H]1C=C[C@@H](NC(=O)c2cccnc2)[C@@H](CO)O1`: the GFP+ MAC1+ double positive is 1.2% and the compound was called inactive.

For the compound `CCN(CC)c1ccc2cc(C(=O)O)c(=O)oc2c1`, the GFP+ MAC1+ double positive came to 2.8% and the normalized GFP-positive differentiation is 30.9% (active).

As for `Cc1ccc(CNC(=O)CN2CCN(Cc3ccc(Cl)cc3)C2=O)cc1`, the GFP+ MAC1+ double positive came out at 1% and the outcome was inactive.

On to `O=C(Cc1ccc(-c2ccccc2)cc1)NC(c1ccccc1)c1ccccc1`, for which the GFP+ MAC1+ double positive stood at 0.3% and the call was inactive.

As for `CC1Cc2ccccc2N1S(=O)(=O)c1cccc(C(=O)OCC(=O)N2CCOCC2)c1` (stereo not given), the GFP+ MAC1+ double positive is 1% and the result was inactive.

As for `Cc1cc(=O)oc(C)c1C(=O)Nc1cnc2ccccc2c1`, the GFP+ MAC1+ double positive amounted to 1% and the normalized GFP-positive differentiation is 6.77% (active).

On to `CC(=O)C[C@@H]1OC[C@H](C)N1S(=O)(=O)c1ccc(C)cc1`, for which the GFP+ MAC1+ double positive was found to be 3% and the compound was called inactive.

For the compound `COC(=O)C[C@@H]1C=C[C@@H](NC(=O)c2ccc3c(c2)OCO3)[C@@H](CO)O1`, the GFP+ MAC1+ double positive stood at 3.1% and the call was inactive.

In the case of `Cc1nc2c(OCc3ccc(Cl)cc3Cl)cccn2c1N(C)CC1CC1`, the GFP+ MAC1+ double positive is 0.6% and the compound was called inactive.

As for `COc1ccccc1N1CCN(C(=O)c2cc3c(-c4ccc(Cl)cc4)nn(C)c3s2)CC1`, the GFP+ MAC1+ double positive was 3.7% and the compound was called inactive.

Turning to `Nc1nc2cc(Cl)ccc2n1N`, the GFP+ MAC1+ double positive amounted to 1.5% and the compound was called inactive.

Consider `Cc1ccc(Nc2ccccc2N)cc1`, for which the GFP+ MAC1+ double positive came to 0.6% and the normalized GFP-positive differentiation was 231% (active).

For `COC(=O)c1ccc2nc(-c3ccc(F)cc3)c(Cc3ccc(C)cc3)n2c1`, the GFP+ MAC1+ double positive was 0.7% and the compound was called inactive.

`O=C(Cc1ccccc1)Nc1ccc(C(=O)Nc2ccccc2C(=O)O)cc1`: the GFP+ MAC1+ double positive was found to be 1.7% and the outcome was inactive.

As for `Cn1cnc(S(=O)(=O)N2C[C@@H](O)COC[C@@H]3O[C@H](CC(=O)NC4CCC4)CC[C@H]32)c1`, the GFP+ MAC1+ double positive came to 3.2% and the result was inactive.

Consider `Cc1ccc(N2C(=O)c3ccccc3C2(O)c2ncc[nH]2)cc1` (stereo not given), for which the GFP+ MAC1+ double positive was 1.1% and the call was inactive.

On to `CCc1nc2c(OCC(N)=O)cccn2c1N(C)C(=O)c1ccc(OC)cc1`, for which the GFP+ MAC1+ double positive is 1.1% and the result was inactive.

As to `Cc1cccc(CC2(O)C(=O)Nc3ccccc32)n1` (stereo not given), the GFP+ MAC1+ double positive turned out to be 29.8% and the normalized GFP-positive differentiation is 367% (active).

In the case of `OC(c1cc(Cl)cc(Cl)c1)c1ncc(-c2ccccc2C(F)(F)F)[nH]1` (stereo not given), the GFP+ MAC1+ double positive turned out to be 1.7% and the compound was classed as inactive.

For `Cc1ccc2nc(-c3ccco3)c(Cc3cccc(Cl)c3)n2c1`, the GFP+ MAC1+ double positive was found to be 0.9% and the result was inactive.

In the case of `Cc1ccc(C(=O)NC2CCCC(C)C2C)cc1S(=O)(=O)N1CCCCC1` (stereo not given), the GFP+ MAC1+ double positive worked out at 2.2% and the normalized GFP-positive differentiation was 27.1% (active).

Consider `O[C@@H]1C[C@H](c2ccccc2)N(Cc2cccs2)C[C@H]1n1cc(C2CC2)nn1`, for which the GFP+ MAC1+ double positive is 0.6% and the compound was called inactive.

As to `CN1/C(=c2/s/c(=C3/C(=O)N(c4ccccc4)NC3=Nc3ccccc3)n(C)c2=O)C(C)(C)c2ccccc21`, the GFP+ MAC1+ double positive amounted to 13.2% and the normalized GFP-positive differentiation was 200% (active).

In the case of `CC(=O)Nc1cncc(-c2ccccc2CO)n1`, the GFP+ MAC1+ double positive amounted to 0.4% and the outcome was inactive.

Regarding `Cc1ccc(NC(=O)C(C)OC(=O)Cc2c[nH]c3ccccc23)cc1S(=O)(=O)N1CCOCC1` (stereo not given), the GFP+ MAC1+ double positive worked out at 1% and the normalized GFP-positive differentiation was 9.47% (active).

As for `CC(C)n1c(CN2CCN(Cc3ccccc3)CC2)nc2ccccc21`, the GFP+ MAC1+ double positive was determined as 0.1% and the compound was classed as inactive.

Consider `CC1(C(=O)NCc2ccccc2)CSCC(=O)N1CCCn1ccnc1` (stereo not given), for which the GFP+ MAC1+ double positive was found to be 4.4% and the outcome was inactive.

`CCC1CCCCN1S(=O)(=O)Cc1ccccc1Cl` (stereo not given): the GFP+ MAC1+ double positive was 3% and the normalized GFP-positive differentiation is 98.8% (active).

Consider `O=c1nc(NO)ccn1C1CCCO1` (stereo not given), for which the GFP+ MAC1+ double positive came to 1.8% and the compound was classed as inactive.

On to `O=C(NCc1ccc(F)cc1F)[C@@H]1CCCN1C(=O)[C@@H]1CCCN1C(=O)c1cccc(Cl)c1`, for which the GFP+ MAC1+ double positive stood at 0.5% and the compound was called inactive.

With `O=C1C(Sc2cccc(F)c2)=C[C@@]2(O)CC[C@@H](O)[C@]1(Sc1cccc(F)c1)[C@H]2O`, the GFP+ MAC1+ double positive came out at 2% and the outcome was inactive.

Regarding `Cc1cc(C)n2c(Nc3c(C)cccc3C)c(CCc3ccccc3)nc2n1`, the GFP+ MAC1+ double positive stood at 0.8% and the compound was called inactive.

Consider `CCOC(=O)c1c(-c2ccccc2)oc2cc(Br)c(O)c(C=O)c12`, for which the GFP+ MAC1+ double positive is 0.5% and the compound was called inactive.

Turning to `Cc1[nH]c(=O)c(C(=O)/C=C/c2ccccc2)c2c1CCCC2`, the GFP+ MAC1+ double positive came to 10.9% and the normalized GFP-positive differentiation was 31.7% (active).

In the case of `COc1ccc2c(c1)c1ncn(Cc3ccccn3)c(=O)c1n2C`, the GFP+ MAC1+ double positive amounted to 0.7% and the result was inactive.

Consider `Cc1nc2c(OCc3ccc(Cl)cc3)cccn2c1N(C)Cc1cccs1`, for which the GFP+ MAC1+ double positive came out at 0.4% and the compound was classed as inactive.

Consider `COCCCn1c(=O)/c(=C/c2ccccc2OC(C)C)s/c1=C(\C#N)C(=O)Nc1ccc(C(=O)O)cc1`, for which the GFP+ MAC1+ double positive came to 2.8% and the normalized GFP-positive differentiation is 20.2% (active).

Take `O=C(O)c1ccccc1-c1cccc2nncn12`: the GFP+ MAC1+ double positive was 0.5% and the outcome was inactive.

Turning to `CC(C)(O)C#Cc1ccc(CNC[C@H]2O[C@@H](n3cnc4c(=O)[nH]c(N)nc43)[C@H](O)[C@@H]2O)s1`, the GFP+ MAC1+ double positive was 0.8% and the compound was called inactive.

On to `NC(c1csc(NC(=O)Nc2ccccc2Oc2ccccc2)n1)c1ccccc1Cl` (stereo not given), for which the GFP+ MAC1+ double positive amounted to 0.8% and the call was inactive.

For the compound `CCOc1ccc(CCN2C(=O)C(=O)N([C@@H](Cc3ccc(O)cc3)CN3CCC[C@H]3CN3C(=O)C(=O)NC[C@@H]3CC(C)C)C[C@@H]2Cc2ccccc2)cc1`, the GFP+ MAC1+ double positive stood at 1% and the outcome was inactive.

For `CC(=O)N1CCN(Cc2cc(=O)oc3cc(C)ccc23)CC1`, the GFP+ MAC1+ double positive was 1.6% and the call was inactive.
